What all share (test): NCI-60 one-dose screen, 48 h (100 = growth as untreated, 0 = no growth, -100 = all killed)
Conditions in all cases: 10 µM unless noted

In test [1] the test system is SR leukemia.
Test [2] relates to RPMI-8226 leukemia.
In test [3] the test system is OVCAR-8 ovarian.
Test [4] concerns OVCAR-5 ovarian.
The test system of test [5] is OVCAR-4 ovarian.
Test [6] concerns SK-OV-3 ovarian.
For test [7], the system named is IGROV1 ovarian.
Test [8] deals with OVCAR-3 ovarian.
The test system of test [9] is HS 578T breast.
Test [10] relates to NCI/ADR-RES ovarian.

The record followed here is PubChem BioAssay (NCI).

About 83,000 compounds went through this panel and 20% of them were active in at least one assay; those are over-represented in the sample as a whole.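 Percent growth is the endpoint: 0 to 100 indicates growth inhibition (40 means 60% inhibition), 0 means no net growth, and negative values indicate cell death.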 Values without a mark were called inactive. Active and inactive are the calls of the source. Rule for the calls: active = growth percent below 10; inactive = the rest.

In the case of `COc1ccc(C(=O)c2cc3c(N)c(C(=O)Nc4ccccc4)sc3nc2C)cc1`, the growth in [1] is 8.41% (active); in [2] it was 14.3%; in [3], 25.5%; in test [4], 38.8%; in [5] it was 74.8%; in test [6], 33%. The growth was 39% in [7], -4.41% (active) in [8], 10.6% in [9] and 14.8% in test [10].
As for `COc1cccc(-c2cc(-c3cccc(Cl)c3)c(C#N)c(=O)[nH]2)c1`, the growth in [1] is 45.5%; in [2] it was 64.3%; in test [3], 89.6%; in [4], 96.7%; in test [5], 73%; in [6], 81%. Also, the growth in test [7] is 71.8%; in test [8], 51%; in test [9], 49.3%; in [10], 69.2%.
Consider `O=C(N/N=C/c1cc(Cl)ccc1O)c1ccccc1Nc1ccnc(C(F)(F)F)c1`, for which the growth in test [1] was 105%; in test [2] it was 47.2%; in test [3] it was 63.5%; in [4], 57.4%; in test [5] it was 28.7%; in [6], 25%. Also, the growth in test [7] was 92.5%; in test [8], 38%; in test [9], 75%; in test [10], 22.6%.
Take `CNC1=C([N+](=O)[O-])C(c2ccc(OC)cc2)C(C#N)=C(c2cccs2)O1` (stereo not given): the growth in test [1] was 112%; in test [2], 111%; in test [3], 103%; in test [4], 108%; in [5] it was 100%; in [6], 110%. The growth is 108% in test [7], 99.4% in test [8], 106% in [9] and 107% in test [10].
Consider `Nc1ccc(-c2csc(-n3[nH]c(=O)ccc3=O)n2)cc1`, for which the growth in test [1] is 102%; in test [2], 97.3%; in [3] it was 101%; in test [4] it was 108%; in test [5] it was 101%; in test [6] it was 112%. Further, the growth in test [7] was 99%; in test [8] it was 113%; in test [9] it was 100%; in test [10] it was 94.4%.
As to `CC/C=C\C[C@H](O)C/C=C1/C(=O)C=C[C@@H]1C/C=C\CCCC(=O)O`, the growth is 10.3% in test [1]; 10.1% in test [2]; 20% in test [3]; 128% in test [4]; 74.8% in test [5]; 116% in [6]. Moreover, the growth was 99.2% in [7], 14.8% in test [8], 85% in test [9] and 78.3% in test [10].
As for `COc1ccc2c(c1)c(/C(O)=C1\COC(=O)C1=O)cn2Cc1ccc(F)cc1`, the growth in test [1] was 136%; in test [2], 72.1%; in test [3], 111%; in test [4], 98%; in test [5] it was 97.1%; in test [6], 110%. Also, the growth in test [7] is 44%; in test [8] it was 107%; in test [9] it was 109%; in test [10], 107%.
As for `O=C(Oc1ccc(CCl)cc1)c1ccccc1`, the growth in test [1] was -43.7% (active); in test [2], -50.2% (active); in test [3], -84.5% (active); in test [4] it was -85.2% (active); in [5], -83.1% (active); in [6], -100% (active). The growth was -81.4% (active) in [7], -97.3% (active) in test [8], -13.4% (active) in test [9] and -63.7% (active) in [10].
Regarding `Cc1nc2ccccc2c(/C=C/c2ccccc2)c1C(=O)/C=C/c1ccccc1`, the growth in test [1] is 12.3%; in test [2] it was 8.21% (active); in test [3] it was 10.4%; in test [4] it was 6.51% (active); in test [5] it was 38.5%; in [6], 68.1%. Further, the growth in test [7] was 18.5%; in [8] it was 3.37% (active); in [9], 41.9%; in test [10], 7.26% (active).
Take `NS(=O)(=O)c1ccc(NC(=O)/C(=C\c2ccc(Cl)cc2Cl)NC(=O)c2ccccc2)cc1`: the growth is 96.6% in test [1]; 92.2% in test [2]; 101% in [3]; 108% in test [4]; 97.7% in test [5]; 96.3% in test [6]. Also, the growth in test [7] was 74.9%; in test [8], 113%; in test [9], 89.6%; in [10], 98.2%.
As to `Cc1ccc(N2C(=O)CCC2=O)cc1`, the growth was 104% in test [1]; 103% in [2]; 108% in test [3]; 96.3% in [4]; 103% in test [5]; 99.7% in test [6]. Further, the growth was 113% in [7], 102% in test [8], 99.4% in [9] and 98.5% in test [10].
`COc1ccc2c(c1)c(-c1nc(-c3c[nH]c4ncccc34)cs1)cn2CCO`: the growth in test [1] is 37.8%; in test [2], 39.9%; in test [3], 56.2%; in test [4] it was 68.2%; in test [5], 42.1%; in [6], 30%. The growth in test [7] was 43.4%; in test [8], 78.7%; in [9], 33.5%; in test [10], 76%.
Regarding `O=C1/C(=C/c2ccccc2F)CN(C(=O)C(Cl)Cl)C/C1=C\c1ccccc1F`, the growth was -11.4% (active) in test [1]; -27.7% (active) in test [2]; 2.66% (active) in test [3]; -41.6% (active) in test [4]; 14.9% in test [5]; 32.4% in [6]. Besides, the growth is -36.9% (active) in test [7], -94% (active) in test [8], 4.55% (active) in test [9] and 5.18% (active) in test [10].
With `CC(C)(C)n1cc(-c2ccnc(NCCNS(=O)(=O)c3ccc(O)cc3)c2)c(-c2cccc(O)c2)n1`, the growth in test [1] was 88%; in test [2] it was 80%; in test [3], 96%; in test [4], 97.1%; in test [5], 94.1%; in test [6] it was 116%. Also, the growth was 112% in test [7], 114% in test [8], 97.6% in test [9] and 107% in test [10].
Turning to `O=c1c2c3c(sc2n2c(-c4cc(-c5ccccc5)no4)nnc2n1Cc1ccccc1)CCCC3`, the growth in test [1] is 55.7%; in test [2] it was 53.5%; in [3], 40.9%; in [4], 82.8%; in test [5] it was 87.6%; in [6], 124%. For the same molecule, the growth is -11.9% (active) in test [7], 78.7% in [8], 101% in [9] and 80.6% in test [10].
Turning to `CCc1ccc(CCC(=O)Nc2ncc(Cc3ccccc3)s2)o1`, the growth in [1] is 22.6%; in [2], 29.4%; in test [3] it was 28.4%; in test [4], 38.9%; in [5] it was 61.5%; in test [6], 34.4%. Besides, the growth in [7] is 35.6%; in test [8], -11.2% (active); in test [9] it was 9.99% (active); in test [10], 12.7%.
On to `CCC1S/C(=N\N=C(\C)c2cc3cc(Cl)ccc3o2)N(c2ccccc2)C1=O` (stereo not given), for which the growth in [1] is 85.1%; in test [2], 83.7%; in [3], 126%; in test [4] it was 100%; in test [5], 107%; in [6] it was 108%. The growth in test [7] was 671%; in test [8], 75.5%; in [9] it was 52.4%; in test [10] it was 90.8%.
As to `COc1ccc(N2CCN(C(=O)c3sc4nc(C)c(Br)c(C)c4c3N)CC2)cc1`, the growth in test [1] was 97.4%; in [2], 98.5%; in [3], 97.6%; in test [4], 90.5%; in [5], 90.6%; in test [6], 90.1%. Besides, the growth in test [7] was 91.2%; in test [8], 98.3%; in test [9], 92.8%; in test [10] it was 101%.
For `Cc1n[nH]c2ccc(Br)cc2c1=O`, the growth in [1] is 100%; in test [2] it was 98.1%; in [3], 110%; in test [4], 102%; in test [5], 125%; in test [6], 98.6%. Moreover, the growth in [7] is 99.6%; in test [8], 109%; in test [9], 101%; in test [10], 110%.
In the case of `CN1CCN(C(=O)[C@@]2(C)CC[C@]3(C)CC[C@]4(C)C(=CC[C@@H]5[C@@]6(C)CCC(=O)NC(C)(C)[C@@H]6CC[C@]54C)[C@@H]3C2)CC1`, the growth in test [1] is -10.4% (active); in test [2], 20.6%; in test [3], 64.1%; in test [4], 83.8%; in [5], 50.6%; in test [6], 53.8%. The growth was 63.8% in [7], 57.8% in test [8], 55.2% in test [9] and 59.6% in test [10].
For the molecule `Nc1nc(N)c2c(n1)NC(c1cccc(Nc3ccnc4cc(C(F)(F)F)ccc34)c1)CC(c1ccc(Br)cc1)=N2` (stereo not given), the growth in test [1] was 0.0412% (active); in test [2], 5.34% (active); in [3], 66%; in test [4], 107%; in test [5], 77.5%; in [6], 57.2%. In addition, the growth was 58.8% in [7], 38.1% in test [8], 68.4% in test [9] and 56.5% in test [10].
In the case of `CC1=C(C(=O)Nc2ccccc2)C(c2ccc3c(c2)OCO3)NC(=S)N1` (stereo not given), the growth is 99.2% in test [1]; 109% in [2]; 104% in test [3]; 115% in test [4]; 114% in [5]; 110% in [6]. In addition, the growth in test [7] is 103%; in [8] it was 110%; in [9], 105%; in test [10], 106%.
As for `COC1=C(C)C(=O)N2[C@@H]1[C@H](c1ccccc1)OC21C=CC(=O)C=C1`, the growth in test [1] is 2.4% (active); in test [2], -20.7% (active); in [3], 19.4%; in test [4] it was -56.1% (active); in test [5], 33.4%; in test [6], 112%. Moreover, the growth in [7] was -20.7% (active); in [8] it was -4.05% (active); in test [9], 32.6%; in test [10], 20.1%.
As to `O=C(CI)NC(=O)NC(=O)NCc1ccccc1`, the growth in test [1] was -5.93% (active); in [2] it was 29.4%; in test [3] it was 56.3%; in test [4], 44.3%; in test [5] it was 30.3%; in test [6], 104%. Further, the growth in test [7] was 21.1%; in test [8], -55.9% (active); in test [9], 102%; in [10] it was 71%.
For the molecule `O=C1/C(=C/c2ccc(F)cc2)CN(C(=O)C(Cl)Cl)C/C1=C\c1ccc(F)cc1`, the growth is -18.4% (active) in [1]; -31.4% (active) in test [2]; -9.41% (active) in [3]; -53.8% (active) in test [4]; 12.7% in test [5]; 23.5% in [6]. In addition, the growth was -50.3% (active) in [7], -95.1% (active) in test [8], 6.3% (active) in [9] and 5.22% (active) in test [10].
For `COc1ccccc1C(=O)Nc1cccc(NC(=O)c2ccoc2C)c1`, the growth in [1] was 15.5%; in test [2], 20.7%; in [3], 40.4%; in test [4] it was 85.3%; in [5] it was 77.7%; in [6] it was 66.1%. Also, the growth is 41.6% in [7], 15% in test [8], 40.2% in test [9] and 9.85% (active) in [10].
